# Results from ChEMBL document CHEMBL1961873, “Compounds: GSK PKIS; Assays: Nanosyn kinase panel” (2012).
# Values joined by “and” are separate entries in the source; they are usually repeats but may differ in a detail not shown here. Equal entries are not always repeated.
# Tests used:
# [1] = system: Proto-oncogene tyrosine-protein kinase receptor Ret (Homo sapiens), P07949 [Y791F]; conditions: at 1 µM
# [2] = target: Macrophage-stimulating protein receptor (Homo sapiens) (UniProt Q04912); conditions: at 0.1 µM
# [3] = target: Macrophage-stimulating protein receptor (Homo sapiens) (UniProt Q04912); conditions: at 1 µM
# [4] = target: Proto-oncogene tyrosine-protein kinase ROS (Homo sapiens) (UniProt P08922); conditions: at 0.1 µM
# [5] = target: Proto-oncogene tyrosine-protein kinase ROS (Homo sapiens) (UniProt P08922); conditions: at 1 µM
# [6] = target: Proto-oncogene tyrosine-protein kinase Src (Homo sapiens) (UniProt P12931); conditions: at 0.1 µM
# [7] = target: Proto-oncogene tyrosine-protein kinase Src (Homo sapiens) (UniProt P12931); conditions: at 1 µM
# [8] = target: Tyrosine-protein kinase Srms (Homo sapiens) (UniProt Q9H3Y6); conditions: at 0.1 µM
# [9] = target: Tyrosine-protein kinase Srms (Homo sapiens) (UniProt Q9H3Y6); conditions: at 1 µM
# [10] = target: Tyrosine-protein kinase SYK (Homo sapiens) (UniProt P43405); conditions: at 0.1 µM
# [11] = target: Tyrosine-protein kinase SYK (Homo sapiens) (UniProt P43405); conditions: at 1 µM
# [12] = target: T1, Tyrosine-protein kinase Tec (Homo sapiens) (UniProt P42680); conditions: at 0.1 µM
# T1 sequence (whole entry): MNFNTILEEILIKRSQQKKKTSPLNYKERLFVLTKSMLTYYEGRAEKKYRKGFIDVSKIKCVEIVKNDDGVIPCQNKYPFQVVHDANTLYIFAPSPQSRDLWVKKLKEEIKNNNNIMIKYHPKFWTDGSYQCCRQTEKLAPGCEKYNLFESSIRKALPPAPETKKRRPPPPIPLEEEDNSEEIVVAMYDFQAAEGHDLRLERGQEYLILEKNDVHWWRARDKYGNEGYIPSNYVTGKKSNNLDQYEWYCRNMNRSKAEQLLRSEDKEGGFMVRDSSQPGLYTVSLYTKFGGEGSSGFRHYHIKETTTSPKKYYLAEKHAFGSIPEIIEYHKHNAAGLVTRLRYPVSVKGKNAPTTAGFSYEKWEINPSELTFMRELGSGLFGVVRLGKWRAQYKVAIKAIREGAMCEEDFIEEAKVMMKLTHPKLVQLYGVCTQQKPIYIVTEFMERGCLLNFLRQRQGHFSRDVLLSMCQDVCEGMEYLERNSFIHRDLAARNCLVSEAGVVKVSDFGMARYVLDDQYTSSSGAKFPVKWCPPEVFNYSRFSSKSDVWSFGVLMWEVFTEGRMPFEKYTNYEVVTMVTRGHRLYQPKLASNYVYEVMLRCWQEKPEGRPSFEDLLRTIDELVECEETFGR
# [13] = target: T1, Tyrosine-protein kinase Tec (Homo sapiens); conditions: at 1 µM
# [14] = target: Angiopoietin-1 receptor (Homo sapiens) (UniProt Q02763); conditions: at 0.1 µM
# [15] = target: Angiopoietin-1 receptor (Homo sapiens) (UniProt Q02763); conditions: at 1 µM
# [16] = target: T2, Non-receptor tyrosine-protein kinase TNK1 (Homo sapiens) (UniProt Q13470); conditions: at 0.1 µM
# T2 sequence (whole entry): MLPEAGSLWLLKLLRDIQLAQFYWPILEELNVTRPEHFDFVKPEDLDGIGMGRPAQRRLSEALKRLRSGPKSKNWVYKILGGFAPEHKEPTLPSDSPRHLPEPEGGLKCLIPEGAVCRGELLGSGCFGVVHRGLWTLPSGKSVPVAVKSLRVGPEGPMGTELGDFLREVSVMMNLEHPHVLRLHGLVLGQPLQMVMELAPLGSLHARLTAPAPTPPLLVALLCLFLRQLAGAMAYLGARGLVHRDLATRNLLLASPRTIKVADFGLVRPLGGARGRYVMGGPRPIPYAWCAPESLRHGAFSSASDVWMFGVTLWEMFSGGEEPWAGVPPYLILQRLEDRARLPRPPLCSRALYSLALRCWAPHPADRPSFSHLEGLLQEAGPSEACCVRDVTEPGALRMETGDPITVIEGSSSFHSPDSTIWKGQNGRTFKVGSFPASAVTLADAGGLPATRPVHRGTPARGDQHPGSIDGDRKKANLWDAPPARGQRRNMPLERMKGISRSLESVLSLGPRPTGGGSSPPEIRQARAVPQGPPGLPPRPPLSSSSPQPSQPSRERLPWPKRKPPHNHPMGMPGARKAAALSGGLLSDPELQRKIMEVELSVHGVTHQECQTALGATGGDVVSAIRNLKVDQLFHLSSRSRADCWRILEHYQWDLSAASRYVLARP
# [17] = target: T2, Non-receptor tyrosine-protein kinase TNK1 (Homo sapiens); conditions: at 1 µM
# [18] = target: Activated CDC42 kinase 1 (Homo sapiens) (UniProt Q07912); conditions: at 0.1 µM
# [19] = target: Activated CDC42 kinase 1 (Homo sapiens) (UniProt Q07912); conditions: at 1 µM
# [20] = target: High affinity nerve growth factor receptor (Homo sapiens) (UniProt P04629); conditions: at 0.1 µM;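 note: each value is a mean of replicate percent inhibition readings against TRKA kinase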
# Macrophage-stimulating protein receptor (Homo sapiens), sequence (Q04912 25-304 limits assumed): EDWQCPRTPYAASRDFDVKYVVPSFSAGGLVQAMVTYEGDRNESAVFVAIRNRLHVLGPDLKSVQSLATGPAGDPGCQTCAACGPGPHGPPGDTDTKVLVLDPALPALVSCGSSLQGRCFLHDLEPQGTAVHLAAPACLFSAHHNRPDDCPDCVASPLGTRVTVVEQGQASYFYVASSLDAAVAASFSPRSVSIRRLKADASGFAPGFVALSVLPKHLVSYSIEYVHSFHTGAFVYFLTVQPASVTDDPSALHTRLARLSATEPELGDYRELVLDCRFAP
# Macrophage-stimulating protein receptor (Homo sapiens), sequence (Q04912 310-1400 limits assumed): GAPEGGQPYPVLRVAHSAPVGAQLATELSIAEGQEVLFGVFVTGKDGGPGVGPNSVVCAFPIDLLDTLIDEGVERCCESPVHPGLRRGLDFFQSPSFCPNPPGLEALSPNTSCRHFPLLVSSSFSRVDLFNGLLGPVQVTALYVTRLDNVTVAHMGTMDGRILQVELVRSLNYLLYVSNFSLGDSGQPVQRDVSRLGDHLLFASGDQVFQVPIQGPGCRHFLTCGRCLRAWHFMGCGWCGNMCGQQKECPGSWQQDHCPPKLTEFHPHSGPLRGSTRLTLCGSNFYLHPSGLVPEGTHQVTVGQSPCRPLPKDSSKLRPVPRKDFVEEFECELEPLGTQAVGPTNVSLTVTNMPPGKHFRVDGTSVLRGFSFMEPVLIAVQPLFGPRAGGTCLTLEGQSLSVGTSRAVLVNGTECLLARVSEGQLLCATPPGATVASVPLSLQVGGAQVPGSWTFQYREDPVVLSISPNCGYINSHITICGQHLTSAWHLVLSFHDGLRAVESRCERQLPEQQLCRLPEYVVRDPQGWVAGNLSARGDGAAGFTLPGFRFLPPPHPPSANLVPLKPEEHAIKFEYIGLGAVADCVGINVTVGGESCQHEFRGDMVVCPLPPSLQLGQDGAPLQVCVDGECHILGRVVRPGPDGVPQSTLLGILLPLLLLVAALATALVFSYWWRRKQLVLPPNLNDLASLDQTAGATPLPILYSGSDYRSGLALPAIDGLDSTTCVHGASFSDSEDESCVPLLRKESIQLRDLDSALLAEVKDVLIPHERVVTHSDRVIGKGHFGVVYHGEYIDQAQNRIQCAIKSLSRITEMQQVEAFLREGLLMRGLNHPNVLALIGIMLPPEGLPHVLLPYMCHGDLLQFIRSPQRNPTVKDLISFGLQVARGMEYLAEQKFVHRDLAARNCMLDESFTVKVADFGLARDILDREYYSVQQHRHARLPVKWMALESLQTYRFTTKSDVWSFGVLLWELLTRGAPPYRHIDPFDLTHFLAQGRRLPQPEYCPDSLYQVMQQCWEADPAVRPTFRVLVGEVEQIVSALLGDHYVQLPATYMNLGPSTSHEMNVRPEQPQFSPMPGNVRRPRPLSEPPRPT
# Activated CDC42 kinase 1 (Homo sapiens), sequence (Q07912 whole entry, looked up): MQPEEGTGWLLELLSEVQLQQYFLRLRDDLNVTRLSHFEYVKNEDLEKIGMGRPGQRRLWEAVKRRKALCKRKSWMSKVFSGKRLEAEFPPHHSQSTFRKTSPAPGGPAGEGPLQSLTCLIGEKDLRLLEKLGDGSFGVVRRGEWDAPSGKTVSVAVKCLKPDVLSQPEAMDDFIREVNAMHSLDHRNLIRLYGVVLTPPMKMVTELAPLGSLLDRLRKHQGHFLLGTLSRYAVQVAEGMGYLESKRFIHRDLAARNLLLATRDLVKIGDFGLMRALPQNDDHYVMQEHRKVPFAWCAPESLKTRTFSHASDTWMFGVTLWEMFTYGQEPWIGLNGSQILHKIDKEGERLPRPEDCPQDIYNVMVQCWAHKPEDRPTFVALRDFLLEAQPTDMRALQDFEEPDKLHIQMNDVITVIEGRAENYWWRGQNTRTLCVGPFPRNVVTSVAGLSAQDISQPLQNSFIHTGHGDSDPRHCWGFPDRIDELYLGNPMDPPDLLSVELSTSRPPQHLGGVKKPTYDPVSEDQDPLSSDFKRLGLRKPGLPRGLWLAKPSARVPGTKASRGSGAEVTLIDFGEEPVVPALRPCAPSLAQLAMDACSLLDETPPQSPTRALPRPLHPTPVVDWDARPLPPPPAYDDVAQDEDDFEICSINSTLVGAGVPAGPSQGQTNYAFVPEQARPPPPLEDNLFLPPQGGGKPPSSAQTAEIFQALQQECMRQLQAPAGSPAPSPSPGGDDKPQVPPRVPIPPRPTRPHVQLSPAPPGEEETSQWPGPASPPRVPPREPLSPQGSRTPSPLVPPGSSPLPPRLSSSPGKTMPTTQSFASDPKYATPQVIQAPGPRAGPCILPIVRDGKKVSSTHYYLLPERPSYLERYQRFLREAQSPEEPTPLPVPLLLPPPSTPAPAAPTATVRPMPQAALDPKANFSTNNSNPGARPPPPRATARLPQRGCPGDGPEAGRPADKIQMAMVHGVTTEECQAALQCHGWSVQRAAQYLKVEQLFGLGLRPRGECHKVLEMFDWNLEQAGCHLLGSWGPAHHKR
# Angiopoietin-1 receptor (Homo sapiens), sequence (Q02763 whole entry): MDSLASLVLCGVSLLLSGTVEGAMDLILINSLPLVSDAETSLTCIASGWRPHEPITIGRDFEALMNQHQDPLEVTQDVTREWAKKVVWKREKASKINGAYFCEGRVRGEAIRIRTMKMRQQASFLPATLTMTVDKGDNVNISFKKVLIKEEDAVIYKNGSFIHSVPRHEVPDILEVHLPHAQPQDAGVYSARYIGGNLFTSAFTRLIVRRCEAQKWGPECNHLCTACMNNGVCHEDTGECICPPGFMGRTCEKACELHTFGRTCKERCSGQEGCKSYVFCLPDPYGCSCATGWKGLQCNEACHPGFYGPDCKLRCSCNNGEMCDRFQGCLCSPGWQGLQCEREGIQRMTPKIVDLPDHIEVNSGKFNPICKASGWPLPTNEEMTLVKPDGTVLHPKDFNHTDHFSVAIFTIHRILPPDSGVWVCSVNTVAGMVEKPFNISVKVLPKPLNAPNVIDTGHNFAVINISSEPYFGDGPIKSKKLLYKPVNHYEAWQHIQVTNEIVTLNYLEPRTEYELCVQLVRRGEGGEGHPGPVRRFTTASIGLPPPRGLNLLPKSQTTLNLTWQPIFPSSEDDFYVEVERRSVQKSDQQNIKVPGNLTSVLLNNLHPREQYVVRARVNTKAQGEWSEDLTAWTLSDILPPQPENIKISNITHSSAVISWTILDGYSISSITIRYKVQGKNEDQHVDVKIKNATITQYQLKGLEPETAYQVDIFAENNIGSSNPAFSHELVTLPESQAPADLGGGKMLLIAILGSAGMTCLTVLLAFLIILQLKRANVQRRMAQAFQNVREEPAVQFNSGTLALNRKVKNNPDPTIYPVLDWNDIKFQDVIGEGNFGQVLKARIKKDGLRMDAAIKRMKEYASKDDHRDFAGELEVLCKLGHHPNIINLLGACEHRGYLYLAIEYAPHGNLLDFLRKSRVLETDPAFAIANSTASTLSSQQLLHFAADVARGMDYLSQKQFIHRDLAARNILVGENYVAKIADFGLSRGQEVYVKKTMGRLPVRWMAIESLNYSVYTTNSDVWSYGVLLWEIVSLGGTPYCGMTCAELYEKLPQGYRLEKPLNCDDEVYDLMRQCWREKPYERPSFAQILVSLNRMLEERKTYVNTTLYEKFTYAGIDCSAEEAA
# Proto-oncogene tyrosine-protein kinase receptor Ret (Homo sapiens), P07949 [Y791F], sequence (P07949 whole entry Y791F): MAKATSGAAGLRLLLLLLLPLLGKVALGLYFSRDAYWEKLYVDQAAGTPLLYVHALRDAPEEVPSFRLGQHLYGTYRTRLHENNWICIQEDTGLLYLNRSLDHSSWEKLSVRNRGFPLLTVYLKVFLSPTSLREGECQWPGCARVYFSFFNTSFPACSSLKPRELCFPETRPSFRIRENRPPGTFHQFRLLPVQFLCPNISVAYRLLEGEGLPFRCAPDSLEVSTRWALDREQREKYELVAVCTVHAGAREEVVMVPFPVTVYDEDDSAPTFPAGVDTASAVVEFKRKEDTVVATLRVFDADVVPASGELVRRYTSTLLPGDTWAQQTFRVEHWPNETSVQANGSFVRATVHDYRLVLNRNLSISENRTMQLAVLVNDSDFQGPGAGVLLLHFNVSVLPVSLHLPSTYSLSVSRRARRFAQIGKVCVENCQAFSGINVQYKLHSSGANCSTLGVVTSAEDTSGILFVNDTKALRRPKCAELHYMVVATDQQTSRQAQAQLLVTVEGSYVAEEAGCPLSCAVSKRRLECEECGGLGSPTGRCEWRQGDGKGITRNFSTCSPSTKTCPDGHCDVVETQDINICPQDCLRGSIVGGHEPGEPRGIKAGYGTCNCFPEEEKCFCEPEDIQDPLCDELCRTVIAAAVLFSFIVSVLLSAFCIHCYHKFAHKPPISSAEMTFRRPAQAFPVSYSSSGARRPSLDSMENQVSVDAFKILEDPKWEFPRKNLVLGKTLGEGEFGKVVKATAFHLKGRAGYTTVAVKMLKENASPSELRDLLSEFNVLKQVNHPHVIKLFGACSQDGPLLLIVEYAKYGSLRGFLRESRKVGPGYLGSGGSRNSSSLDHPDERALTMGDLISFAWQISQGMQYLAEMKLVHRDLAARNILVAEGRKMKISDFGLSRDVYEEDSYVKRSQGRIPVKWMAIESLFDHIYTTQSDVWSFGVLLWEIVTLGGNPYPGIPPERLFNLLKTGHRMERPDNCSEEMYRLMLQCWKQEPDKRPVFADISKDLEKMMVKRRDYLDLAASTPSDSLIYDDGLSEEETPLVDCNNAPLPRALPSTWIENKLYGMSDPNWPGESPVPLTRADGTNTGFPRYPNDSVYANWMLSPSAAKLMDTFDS
SMILES,inhibition [1],inhibition [2] [%],inhibition [3],inhibition [4],inhibition [5],inhibition [6],inhibition [7],inhibition [8],inhibition [9],inhibition [10],inhibition [11],inhibition [12],inhibition [13],inhibition [14],inhibition [15],inhibition [16],inhibition [17],inhibition [18],inhibition [19],inhibition [20]
COc1cc(N2CCN(C(C)C)CC2)ccc1Nc1nc(Nc2cccc3ncccc23)c2cc[nH]c2n1,14.2%,-0.12,1.56%,7.82%,45.3%,2%,0.42%,0.04%,0.63%,-1.08%,-0.52%,0.93%,-0.14%,3.15%,7.32%,0.11%,22.3%,1.12%,13.2%,1.86%
CCN1CCC(C(=O)Nc2n[nH]c3nnc(-c4cccc(F)c4F)cc23)CC1,3.53%,0.53,0.25%,-1.03%,3.74%,-1.14%,-2.38%,1.44%,2.12%,0.98%,0.2%,-1.63%,0.37%,1.84%,2.91%,1.54%,0.05%,-0.13%,0.07%,1.95%
c1cnn2ncc(-c3ccnc(NCCCN4CCOCC4)n3)c2c1,0.64%,7.49,0.88%,5.24%,8.64%,2.26%,5.93%,0.14%,1.41%,-6.13%,0.5%,2.64%,3.12%,2.79%,3.09%,1.04%,-1.51%,0.23%,-0.49%,2.69%
COc1cccc(-n2ncc3c(N/N=C/c4ccc(C(=O)NCCN(C)C)cc4)ncnc32)c1,72.4%,28.8,66.3%,11.2%,41.7%,65%,89.7%,2.52%,19.9%,-2.88%,5.44%,4.74%,19.6%,8.62%,46.4%,25.4%,68.3%,2.34%,13.2%,6.69%
O=C(O[C@H]1CN[C@H](C#Cc2cc3ncnc(Nc4ccc5c(ccn5Cc5cc(F)ccc5F)c4)c3s2)C1)N1CCOCC1,19.6%,-0.04,7.89%,5.19%,6.27%,0.52%,8.86%,-2.61%,-3.38%,-0.55%,0.11%,4.74%,7.34%,3.18%,10.8%,2.48%,1.5%,0.66%,0.98%,1.93%
COc1ccc(-c2nn3ncccc3c2-c2ccnc(Nc3ccc(F)c(F)c3)n2)cc1,19.1%,1.18,2.96%,6.57%,9.74%,3.58%,19.4%,-2.81%,1.37%,-2.45%,-2.02%,6.05%,7.67%,3.17%,7.31%,4.48%,9.68%,1.57%,4.87%,1.54%
CNC(=O)c1ncccc1Nc1nc(Nc2cc3c(cc2OC)CCCN3C(=O)CN(C)C)nc2[nH]ccc12,27.1%,-2.25,6.45%,83.4%,87.7%,0.68%,8.9%,0.09%,-0.71%,-1.3%,1.95%,5.55%,7.76%,1.81%,-0.04%,50%,73%,2.4%,10.8%,5.07%
COc1cc(N2CCN(C(C)C)CC2)ccc1Nc1nc(Nc2cccc(F)c2C(=O)O)c2cc[nH]c2n1,11.6%,0.36,2.96%,13.8%,54.7%,-3.89%,8.5%,-1.76%,5.01%,-4.66%,-7.57%,4.02%,5.87%,2.04%,5.53%,8.72%,53.4%,1.91%,5.95%,4.69%
CS(=O)(=O)Nc1ccc(-c2cc(-c3ccccc3)cc(C(N)=O)c2N)cc1,3.96%,-0.02,-1.34%,4.8%,6.51%,2.73%,4.51%,-2.19%,-2.04%,-0.83%,0.38%,0.8%,1.3%,0.34%,0.58%,1.13%,5.5%,-0.09%,-0.33%,3.2%
Nc1nccc(-c2c(-c3ccc(F)cc3)ncn2C2CCNCC2)n1,18.1% and 7.68%,7.21,-1.75% and 1.85%,1.07% and 4.79%,8.31% and 7.82%,-4.6% and -5.2%,0.47% and 5.61%,-1% and 0.6%,1.09% and -0.34%,0.33% and 1.19%,-2.74% and 1.45%,-2.4% and 0.94%,-2.93% and 2.08%,-0.35% and 2.75%,1.51% and 1.25%,-6.18% and -1.13%,-2.86% and -0.41%,-1.87% and 0.84%,-2.1% and 1.2%,-1.68% and 4.53%
CC1=C(C(=O)Nc2ccc3[nH]ncc3c2)C(c2ccc(F)cc2)N=C(c2ccc(C(F)(F)F)nc2)N1 (stereo not given),43%,7.5,5.38%,4.98%,14.9%,-1.49%,9.03%,1.74%,1.21%,3.11%,0.81%,3.03%,7.4%,2.65%,2.49%,1.86%,7.12%,1.17%,1.16%,4.01%
NS(=O)(=O)c1ccc(N/N=C2\C(=O)Nc3cccc(CCc4ccncc4)c32)cc1,29.1%,-0.73,5.76%,3%,9.09%,3.83%,9.5%,1.9%,1.2%,0.03%,-2.6%,-0.23%,4.92%,0.8%,3.33%,12.8%,14.7%,0.97%,1.34%,6.26%
CCn1c(-c2nonc2N)nc2cncc(C(=O)NCCNC)c21,12.2%,1.51,1.07%,3.34%,14%,8.77%,6.62%,-2.48%,-2.36%,-1.48%,-6.01%,2.57%,4.27%,5.54%,7.24%,-0.07%,8.48%,2.67%,2.15%,1.96%
